In assay [1] the target is Lysosomal acid glucosylceramidase (Homo sapiens) (UniProt P04062). The assay is described as follows: Glucocerebrosidase-p2 (AID 348; in the data active = potency below about 10 µM; also: potency is read from the fitted curve at half-maximal effect). The following applies: purified GBA, blue fluorogenic substrate, 40 min. In outline:
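Compounds titrated from 0.6 nM upwards against 0.2 nM enzyme in pH 5.9 citric acid/KH2PO4, taurocholate, tween-20; blue fluorogenic substrate 80 uM, 40 min room temperature, stopped and read Ex 365/Em 440 for AC50.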

Assay [2] is described as follows: AP1 Signaling Pathway (AID 357).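 Also: ME-180 reporter cells stimulated with EGF at its EC50 level; % is scaled to controls: 0 for no effect and ±100 for the full control effect.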 The settings on record: ME-180 AP-1-bla reporter, EGF-induced, beta-lactamase ratio, 5 h; at 7.69 µM (top of the series) unless noted. The procedure, abridged:
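First, ME-180 AP-1-bla cells were cultured overnight at 37 °C in low-serum Opti-MEM. Next, titrated compounds with EC50 EGF were incubated 5 hours. Finally, CCF4 was added for 2.5 hours and the 460/530 nm ratio recorded.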

Assay [3] in a line: NFAT Signaling Pathway (AID 444).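 Also: carbachol stimulus at about its EC50 of 1 µM final; % is scaled to controls: 0 for no effect and ±100 for the full control effect.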 The settings on record: Jurkat NFAT-bla M1, carbachol, beta-lactamase ratio, 5 h; at 7.69 µM (top of the series) unless noted. In outline:
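Jurkat cells with NFAT-driven β-lactamase reporter and co-expressed M1 receptor, stimulated with carbachol (final 1 uM, ~EC50), compound titration, 5 h at 37 °C. CCF4 loaded 1 h at RT; 460/530 nm ratio gave %activity and AC50.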

Assay [4] is described as follows: Stat Signaling Pathway (AID 446).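 Also: ME-180 cervical cancer cells given 40 pM IL-6 alongside compound; SIE-controlled beta-lactamase reporter measured as 460/530 nm FRET emission ratio; % is scaled to controls: 0 for no effect and ±100 for the full control effect.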 The settings on record: ME-180 SIE beta-lactamase reporter, IL-6 stimulated, 5 h; at 7.69 µM (top of the series) unless noted. The procedure, abridged: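 ME-180 SIE-bla cells; overnight plating; cpd + IL-6 40 pM, 5 h, 37 C; LiveBLAzer 2.5 h RT; 460/530 nm emission ratio. Normalized to 300 pM IL-6 and 125 nM JAK inhibitor controls.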

For assay [5], the target named is Glucocorticoid receptor (Homo sapiens) (UniProt P04150). The assay is described as follows: GR-EFC Redistribution (AID 451; calls by dose curve; also: potency is read from the fitted curve at half-maximal effect). The following applies: CHO-K1 GR-EFC translocation, beta-gal luminescence, 2 h. The procedure, abridged: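 CHO-K1 cells expressing nuclear EA and GR-ED fragments of b-gal; compounds titrated up to 46 uM final, 2 h at 37 C. GR nuclear translocation read as complemented b-gal luminescence after 1 h RT detection.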

The target in assay [6] is Mitogen-activated protein kinase 10 (Mus musculus) (UniProt Q61831). The assay is described as follows: JNK3 AlphaScreen Assay (AID 530).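 Also: kinase came from lysate of stimulated human HepG2 cells; signal reports phosphorylation of biotinylated GST-cJun 1-79 at Ser73 with 10 µM ATP; % is scaled to controls: 0 for no effect and ±100 for the full control effect.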 The settings on record: JNK3 lysate, c-Jun phosphorylation; series mostly up to 57.1 µM. The procedure, abridged: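 qHTS format: compounds tested as titrations against IL-1beta/TNF-alpha-activated HepG2 lysate JNK3 with biotin-GST-cJun substrate and 10 uM ATP at room temperature. Loss of anti-phospho-cJun AlphaScreen signal indicates inhibition.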

The target of assay [7] is 3',5'-cyclic-AMP phosphodiesterase 4B (Homo sapiens) (UniProt Q07343). Put plainly: qHTS Assay for Inhibitors of PDE-IV (AID 607; active = well fitted activation curve with a large enough effect in the main read-out, with a control signal flat, not every such curve was filed as active; also: % of control where 0% means no effect). The settings on record: HEK293 ACTOne CNG channel cells, membrane potential fluorescence; series mostly up to 22.9 µM. In outline:
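ACTOne HEK293 cells carry a modified cAMP-gated CNG channel and express endogenous PDE4; plated 1000 cells/well, compounds up to 22.9 uM final. Membrane-potential dye fluorescence (ex 535/em 590) was read; parental cells received 10 uM forskolin + 100 uM RO 20-1724.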

Assay [8] can be described thus: qHTS Assay for Lipid Storage Modulators (AID 1519; calls by dose curve). The following applies: Drosophila S3 cells, BODIPY lipid droplet/cell ratio, laser cytometry, cells loaded with oleic acid; for activity change, negative = inhibition: at 57.5 µM (top of the series). In outline: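 Cells seeded at 5,000 per well were treated with compounds over a concentration series and loaded with oleic acid (400 uM, as added). Lipid droplet fluorescence (488 nm excitation, 500-530 nm channel) was read by laser-scanning cytometry and normalized to 20 uM Triacsin C.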

Assay [9] can be described thus: Primary qHTS for small molecule stabilizers of the endoplasmic reticulum resident proteome: Secreted ER Calcium Modulated Protein (SERCaMP) assay (AID 1508630; active = well fitted inhibition curve with a large enough effect; also: % is scaled to controls: 0 for no effect and ±100 for the full control effect). The following applies: SH-SY5Y GLuc-SERCaMP (Gaussia luciferase released on ER calcium loss) secretion, thapsigargin, luminescence; series mostly up to 38.4 µM. The procedure, abridged: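 GLuc-SERCaMP-expressing SH-SY5Y cells, pretreated 16 h with compound, are challenged with thapsigargin to empty ER calcium stores; after 4 h, coelenterazine is added directly to the medium and luminescence is imaged.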

In assay [10] the target is Cytochrome P450 3A4 (Homo sapiens) (UniProt P08684). Put plainly: qHTS Assay for Inhibitors and Substrates of Cytochrome P450 3A4 (AID 884; active = well fitted inhibition curve with a large enough effect; also: % is scaled to controls: 0 for no effect and ±100 for the full control effect; nearly all actives have a fitted effect of over 50% in size). The following applies: recombinant CYP3A4, Luciferin-PPXE luminescence; series mostly up to 57.1 µM. In outline:
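20 nM human CYP3A4 with 25 uM Luciferin-PPXE (at KM) in 200 mM KPO4, preincubated 10 min with compound; NADPH regeneration started a 60 min RT reaction. Luciferin detected by luminescence, normalized to 57 uM ketoconazole as full inhibition.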

Assay [11] can be described thus: qHTS Assay for Identification of Small Molecule Agonists for Hypoxia Response Element Signaling Pathway (AID 914; active = well fitted activation curve with a large enough effect in the signal ratio, with a control signal flat, not every such curve was filed as active; the % refers to the signal ratio; also: % of control where 0% means no effect). The settings on record: ME-180 (cervical carcinoma) HRE-bla reporter, beta-lactamase ratio, CoCl2, 17 h; activation: stronger effect = higher value. In outline:
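HRE-bla ME-180 assay for agonist-like enhancement of an EC50 CoCl2 stimulus: 17 h at 37 degrees Celsius, CCF4 for 2.5 h, ratiometric 460/530 nm signal converted to %Activity and fitted to AC50.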

[12] abbreviates: measured here: cell count channel max response.
Where [13] appears, read: measured here: lipid channel max response.

Results filed as inconclusive are left out. Activity calls are given as the source filed them. Unless noted, calls follow the shape of the dose curve; as a rule, active = well fitted curve in either direction with a large enough effect (not every such curve was filed as active); inconclusive = small, poorly fitted or top-dose-only effect, or another doubt; inactive = flat fitted curve, though single readings scatter.

Glucocorticoid receptor (Homo sapiens), sequence (P04150 whole entry, looked up, the tested form may be a part): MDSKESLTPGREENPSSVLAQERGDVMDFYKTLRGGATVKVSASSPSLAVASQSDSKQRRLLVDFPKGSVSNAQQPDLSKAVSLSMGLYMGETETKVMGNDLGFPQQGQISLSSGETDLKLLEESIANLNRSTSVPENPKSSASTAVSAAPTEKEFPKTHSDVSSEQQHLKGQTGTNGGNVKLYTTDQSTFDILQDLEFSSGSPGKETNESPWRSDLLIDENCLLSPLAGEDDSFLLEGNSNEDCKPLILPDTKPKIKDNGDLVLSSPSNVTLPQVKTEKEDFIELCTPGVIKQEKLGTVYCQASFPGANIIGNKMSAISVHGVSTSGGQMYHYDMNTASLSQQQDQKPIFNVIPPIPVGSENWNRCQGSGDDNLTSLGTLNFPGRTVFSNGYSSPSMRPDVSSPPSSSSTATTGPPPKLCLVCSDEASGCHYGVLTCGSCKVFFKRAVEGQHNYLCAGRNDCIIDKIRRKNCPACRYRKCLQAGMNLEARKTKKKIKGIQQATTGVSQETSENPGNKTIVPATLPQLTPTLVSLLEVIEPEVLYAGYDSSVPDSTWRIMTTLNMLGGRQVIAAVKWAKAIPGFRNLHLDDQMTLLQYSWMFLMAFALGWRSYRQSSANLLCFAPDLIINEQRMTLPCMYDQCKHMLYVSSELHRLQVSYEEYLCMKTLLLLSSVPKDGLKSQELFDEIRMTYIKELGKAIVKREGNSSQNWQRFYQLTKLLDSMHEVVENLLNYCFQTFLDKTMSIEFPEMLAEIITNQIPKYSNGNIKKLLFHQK
Lysosomal acid glucosylceramidase (Homo sapiens), sequence (P04062 whole entry, looked up): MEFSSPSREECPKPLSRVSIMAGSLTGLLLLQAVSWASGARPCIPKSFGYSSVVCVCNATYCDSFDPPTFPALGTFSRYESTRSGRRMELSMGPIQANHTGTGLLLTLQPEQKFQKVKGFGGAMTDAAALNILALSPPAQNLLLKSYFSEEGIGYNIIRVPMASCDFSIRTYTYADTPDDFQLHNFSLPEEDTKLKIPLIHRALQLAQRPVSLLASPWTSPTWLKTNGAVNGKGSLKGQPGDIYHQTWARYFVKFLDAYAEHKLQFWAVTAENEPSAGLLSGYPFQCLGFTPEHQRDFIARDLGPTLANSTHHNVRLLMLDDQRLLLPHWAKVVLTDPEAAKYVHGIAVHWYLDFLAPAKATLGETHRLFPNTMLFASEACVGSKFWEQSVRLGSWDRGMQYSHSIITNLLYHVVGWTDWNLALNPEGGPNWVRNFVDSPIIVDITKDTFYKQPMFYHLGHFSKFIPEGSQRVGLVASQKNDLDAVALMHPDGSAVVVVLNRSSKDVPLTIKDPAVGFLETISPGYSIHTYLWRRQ
3',5'-cyclic-AMP phosphodiesterase 4B (Homo sapiens), sequence (Q07343 whole entry, looked up): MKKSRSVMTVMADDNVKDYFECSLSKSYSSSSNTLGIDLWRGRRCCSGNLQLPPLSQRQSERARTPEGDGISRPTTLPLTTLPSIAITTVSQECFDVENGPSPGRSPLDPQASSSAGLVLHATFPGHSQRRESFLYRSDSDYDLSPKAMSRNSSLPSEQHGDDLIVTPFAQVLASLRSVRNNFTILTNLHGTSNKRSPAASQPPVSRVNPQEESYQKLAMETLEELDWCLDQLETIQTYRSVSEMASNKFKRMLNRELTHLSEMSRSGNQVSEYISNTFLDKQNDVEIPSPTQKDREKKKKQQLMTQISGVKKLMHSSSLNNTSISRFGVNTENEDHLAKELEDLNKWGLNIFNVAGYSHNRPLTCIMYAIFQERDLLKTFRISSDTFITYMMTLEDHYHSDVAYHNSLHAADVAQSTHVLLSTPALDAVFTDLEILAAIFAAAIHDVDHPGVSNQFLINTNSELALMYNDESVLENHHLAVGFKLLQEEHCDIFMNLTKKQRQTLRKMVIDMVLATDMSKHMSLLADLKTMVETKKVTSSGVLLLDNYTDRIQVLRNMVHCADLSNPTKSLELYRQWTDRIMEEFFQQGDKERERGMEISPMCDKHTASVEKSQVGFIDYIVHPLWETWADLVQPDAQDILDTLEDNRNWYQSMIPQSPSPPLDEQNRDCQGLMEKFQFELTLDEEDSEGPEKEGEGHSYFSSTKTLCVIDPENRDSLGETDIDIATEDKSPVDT
Cytochrome P450 3A4 (Homo sapiens), sequence (P08684 whole entry, looked up): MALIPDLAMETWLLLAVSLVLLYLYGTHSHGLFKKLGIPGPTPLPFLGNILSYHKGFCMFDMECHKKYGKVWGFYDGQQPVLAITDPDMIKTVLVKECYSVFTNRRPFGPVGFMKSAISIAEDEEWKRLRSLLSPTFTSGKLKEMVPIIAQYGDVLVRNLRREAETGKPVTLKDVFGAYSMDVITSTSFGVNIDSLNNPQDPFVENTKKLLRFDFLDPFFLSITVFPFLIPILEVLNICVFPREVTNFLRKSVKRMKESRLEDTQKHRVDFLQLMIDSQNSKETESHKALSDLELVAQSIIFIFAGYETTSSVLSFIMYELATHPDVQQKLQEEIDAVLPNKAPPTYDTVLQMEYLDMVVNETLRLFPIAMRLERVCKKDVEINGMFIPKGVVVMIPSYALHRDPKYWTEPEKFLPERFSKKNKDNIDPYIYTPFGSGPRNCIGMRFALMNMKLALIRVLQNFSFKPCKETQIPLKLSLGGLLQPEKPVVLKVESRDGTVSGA

`CC(C)NC(=O)N1CC[C@@]2(CCCN(C(=O)c3cnccn3)C2)C1`: the Potency in assay [1] was > 11.4 µM (inactive); in assay [5], > 46 µM (inactive). Also, the figures for the activity change, negative = inhibition in assay [2], in assay [3] and in assay [8] were 7.64% (inactive), 11.4% (inactive) and 3.99% (inactive), respectively. The activity, negative = inhibition in assay [4] was 4.04% (inactive). Further, the Potency result in assay [6] and in assay [7] was “inactive” throughout. Besides, the max response in assay [8] (setting [12]) is -1.16%; in [8] (setting [13]), 5.89%. The outcome in assay [9] was inactive.

As for `Cn1cccc1C(=O)N1CCC2(CCN(C(=O)Nc3cccc(C#N)c3)CC2)CC1`, the results for the Potency in assay [1] and in assay [5] were > 11.4 µM (inactive) and > 46 µM (inactive), respectively. In addition, the figures for the activity change, negative = inhibition in assay [2], in assay [3] and in assay [8] were -16.2% (inactive), 8.67% (inactive) and 4.21% (inactive), respectively. Also, in [4], the activity, negative = inhibition is -3.46% (inactive). Further, the Potency result in assay [6] and in assay [7] was “inactive” throughout. The max response was found to be 4.21% in assay [8] (setting [12]) and 11.6% in assay [8] (setting [13]). Moreover, in [9], the result was inactive.

`CC(=O)N1CCC2(CC1)CCN(c1ncccn1)CC2`: the Potency was > 11.4 µM (inactive) in assay [1] and > 46 µM (inactive) in assay [5]. Further, the activity change, negative = inhibition in assay [2] is -16.8% (inactive); in [3], -1.48% (inactive); in assay [8] it was 4.77% (inactive). For the same compound, the activity, negative = inhibition in [4] was 10.5% (inactive). Besides, the Potency result in assay [6] and in assay [7] was “inactive” each time. The max response in [8] (setting [12]) worked out at 8.06%; in assay [8] (setting [13]), 17.2%. Further, the outcome in assay [9] was inactive.

`COc1ccc(C(=O)N2CCC3(CC2)CN(c2ncccn2)C3)cc1`: the Potency in [1] was > 11.4 µM (inactive); in assay [5], > 46 µM (inactive). For the same compound, the figures for the activity change, negative = inhibition in assay [2], in [3] and in [8] were -9.3% (inactive), 13.7% (inactive) and 1.87% (inactive), respectively. The activity, negative = inhibition in assay [4] is -24.2% (inactive). For the same compound, the Potency entry in assay [6] and in [7] was “inactive” throughout. In addition, the max response is 12.3% in assay [8] (setting [12]) and 16.8% in [8] (setting [13]). In [9], the result was inactive.

On to `Cc1noc(C)c1C(=O)N1CCC[C@@]2(CCN(C(=O)Nc3cccc(C#N)c3)C2)C1`, for which the Potency is > 11.4 µM (inactive) in [1] and > 46 µM (inactive) in assay [5]. Besides, the results for the activity change, negative = inhibition in assay [2], in [3] and in assay [8] were -3.34% (inactive), 5.42% (inactive) and 5.85% (inactive), respectively. Besides, the activity, negative = inhibition in assay [4] was -8.01% (inactive). For the same compound, the Potency entry in assay [6] and in [7] was “inactive” throughout. Moreover, the values for the max response in assay [8] (setting [12]) and in assay [8] (setting [13]) were 14.6% and 24.7%, respectively. The result in [9] was inactive.

Consider `COc1ccc(C(=O)N2CCC3(CC2)CCN(c2ccccc2)CC3)cc1`, for which the results for the Potency in [1] and in assay [5] were > 11.4 µM (inactive) and > 46 µM (inactive), respectively. In addition, the activity change, negative = inhibition was -11.8% (inactive) in assay [2], 1.53% (inactive) in assay [3] and 4.37% (inactive) in assay [8]. Also, in [4], the activity, negative = inhibition is -8.92% (inactive). The Potency entry in assay [6], in assay [7] and in [10] was “inactive” each time. Besides, the activation in assay [11] was -13.6% (inactive). Also, the results for the max response in assay [8] (setting [12]) and in assay [8] (setting [13]) were 9.05% and 17.4%, respectively. In addition, in assay [9], the result was inactive.

Consider `COC(=O)N1CCC[C@@]2(CCN(c3ccccc3)C2)C1`, for which the Potency was > 11.4 µM (inactive) in assay [1] and > 46 µM (inactive) in [5]. For the same compound, the activity change, negative = inhibition is -10.2% (inactive) in assay [2], -9.75% (inactive) in assay [3] and -12.5% (inactive) in [8]. Besides, the activity, negative = inhibition in [4] is 7.98% (inactive). The Potency result in [6] and in assay [7] was “inactive” each time. Moreover, the max response in [8] (setting [12]) is 14%; in [8] (setting [13]), -1.29%. Further, the result in [9] was inactive.

In the case of `O=C(c1cc(C(F)(F)F)cc(C(F)(F)F)c1)N1CCC2(CCN(Cc3ccncc3)CC2)CC1`, the figures for the Potency in assay [1] and in assay [5] were > 11.4 µM (inactive) and > 46 µM (inactive), respectively. In addition, the activity change, negative = inhibition in assay [2] was -22.8% (inactive); in assay [8], 3.65% (inactive). Further, the activity, negative = inhibition in assay [4] is 6.58% (inactive). Moreover, the Potency entry in [6] and in [7] was “inactive” throughout. Further, the values for the max response in assay [8] (setting [12]) and in [8] (setting [13]) were 7.35% and 10.5%, respectively. The result in assay [9] was inactive.

`O=C(c1cnccn1)N1CCC2(CCN(Cc3cc(C(F)(F)F)cc(C(F)(F)F)c3)CC2)CC1`: the Potency is > 11.4 µM (inactive) in assay [1] and > 46 µM (inactive) in [5]. The activity change, negative = inhibition in assay [2] is 6.25% (inactive); in assay [8] it was 2.5% (inactive). Further, the activity, negative = inhibition in [4] is -5.04% (inactive). The Potency result in [6] and in [7] was “inactive” each time. Moreover, the max response amounted to 13.6% in [8] (setting [12]) and 15.1% in assay [8] (setting [13]). In addition, the result in assay [9] was inactive.

Turning to `O=C(c1cc(C(F)(F)F)cc(C(F)(F)F)c1)N1CCC2(CCCN(Cc3ccccc3)C2)CC1`, the Potency in assay [1] was > 11.4 µM (inactive); in [5], > 46 µM (inactive). The activity change, negative = inhibition in assay [2] was 15.8% (inactive); in assay [8], -0.673% (inactive). The activity, negative = inhibition in assay [4] was -0.518% (inactive). The Potency entry in [6] and in assay [7] was “inactive” in each case. Moreover, the max response in assay [8] (setting [12]) turned out to be 4.9%; in assay [8] (setting [13]), 5.21%. In assay [9], the result was inactive.

The values are drawn from PubChem BioAssay (NCATS).
